Hit rate of the full screen: of about 39,000 compounds, about 3,300 (8.5%) were called active. The list comes from a sample in which actives are over-represented; it also holds similar structures and randomly drawn compounds.
Tested on: HepG2
Assay: cytotoxicity call (relative viability < 0.9)
Details: 10 µM

Row | SMILES | cytotoxicity call
1 | NC(=O)CC[C@@H](N)C(=O)O | inactive
2 | COc1ccc(NC(=O)Nc2ccc3c(c2)CC(=O)N([C@H](C)CO)C[C@H](C)[C@H](CN(C)Cc2ccc(-c4ccccc4)cc2)O3)cc1 | active
3 | NCCCC[C@H](NC(=O)[C@@H]1CCCN1C(=O)[C@@H]1CSSC[C@H](N)C(=O)N[C@@H](Cc2ccccc2)C(=O)N[C@@H](Cc2ccccc2)C(=O)NC(CCC(N)=O)C(=O)N[C@@H](CC(N)=O)C(=O)N1)C(=O)NCC(N)=O (stereo partly drawn) | inactive
4 | Cc1noc(C)c1S(=O)(=O)N(C)C[C@@H]1Oc2ccc(NS(=O)(=O)c3ccccc3)cc2C(=O)N([C@@H](C)CO)C[C@@H]1C | inactive
5 | C[C@@H]1CCCCO[C@H](CN(C)S(=O)(=O)c2cccs2)[C@@H](C)CN([C@H](C)CO)C(=O)c2cc(NC(=O)Nc3ccc(F)cc3)ccc2O1 | inactive
6 | C[C@@H]1CN([C@@H](C)CO)C(=O)c2cc(NC(=O)Nc3ccc4c(c3)OCO4)ccc2O[C@@H](C)CCCCO[C@@H]1CN(C)S(=O)(=O)c1ccccc1 | inactive
7 | C[C@H](CO)N1C[C@H](C)[C@@H](CN(C)C(=O)NC2CCCCC2)Oc2ccc(NC(=O)Nc3cccc4ccccc34)cc2CC1=O | inactive
8 | C[C@H]1CCCCO[C@H](CN(C)Cc2ccc3c(c2)OCO3)[C@@H](C)CN([C@@H](C)CO)C(=O)c2cc(NC(=O)NC3CCCCC3)ccc2O1 | inactive
9 | C[C@H]1CN([C@@H](C)CO)C(=O)c2cc(NC(=O)Nc3cccc4ccccc34)ccc2O[C@H]1CN(C)Cc1ccc(C(F)(F)F)cc1 | inactive
10 | COc1ccc(S(=O)(=O)Nc2ccc3c(c2)C(=O)N([C@@H](C)CO)C[C@H](C)[C@@H](CN(C)Cc2ccc4c(c2)OCO4)OCCCC[C@@H](C)O3)cc1 | inactive
11 | CCCC/C=C/[C@H]([C@@H](O)Cc1ccccc1)N(CC#Cc1ccccc1)Cc1ccccc1Br | inactive
12 | Cc1[nH]c(=O)[nH]c(=O)c1/C=C/C(=O)O | inactive
13 | C[C@@H]1CN([C@@H](C)CO)C(=O)c2cccc(NS(=O)(=O)c3ccc(F)cc3)c2O[C@@H]1CN(C)C(=O)Nc1ccc(C(F)(F)F)cc1 | active
14 | C[C@H]1CN([C@@H](C)CO)C(=O)CCCn2cc(nn2)CO[C@@H]1CN(C)C(=O)c1ccc(N2CCN(C)CC2)cc1 | active
15 | Nc1cccc(=O)[nH]1 | inactive
16 | C[C@@H]1CN([C@H](C)CO)C(=O)c2cc(NC(=O)C3CCCCC3)ccc2O[C@@H](C)CCCCO[C@H]1CN(C)C(=O)Nc1ccccc1 | inactive
17 | CC(C)NC(=O)Nc1cccc2c1O[C@H](CN(C)S(=O)(=O)c1ccc(Cl)cc1)[C@@H](C)CN([C@@H](C)CO)C2=O | inactive
18 | CC(C)NC(=O)Nc1ccc2c(c1)C(=O)N([C@@H](C)CO)C[C@@H](C)[C@H](CN(C)Cc1ccc(Oc3ccccc3)cc1)O2 | inactive
19 | COc1ccc(S(=O)(=O)Nc2ccc3c(c2)C(=O)N([C@H](C)CO)C[C@H](C)[C@H](CN(C)S(=O)(=O)c2c(C)noc2C)O3)cc1 | inactive
20 | CC(=O)Nc1nnc(S(N)(=O)=O)s1 | inactive
21 | C[C@@H]1CCCCO[C@@H](CN(C)C(=O)CCC(F)(F)F)[C@@H](C)CN([C@@H](C)CO)C(=O)c2cc(NC(=O)Nc3ccc4c(c3)OCO4)ccc2O1 | inactive
22 | C[C@@H]1CN([C@H](C)CO)C(=O)c2cc(C#Cc3ccccc3)cnc2O[C@H]1CN(C)S(=O)(=O)c1ccccc1F | inactive
23 | C[C@@H]1CCCCO[C@H](CN(C)S(=O)(=O)c2ccc(Cl)cc2)[C@H](C)CN([C@@H](C)CO)C(=O)c2cc(NC(=O)Nc3ccc(F)cc3)ccc2O1 | inactive
24 | O=c1[nH]c(=O)n([C@H]2C[C@H](O)[C@@H](CO)O2)cc1F | inactive
25 | CN1CCN(C(=O)C[C@H]2CC[C@H]3[C@@H](COc4ccc(NC(=O)c5ccc(F)c(F)c5)cc4C(=O)N3C)O2)CC1 | inactive
26 | C[C@H](CO)N1C[C@H](C)[C@H](CN(C)Cc2ccc(Oc3ccccc3)cc2)Oc2c(NC(=O)Nc3ccc4c(c3)OCO4)cccc2C1=O | active
27 | C[C@H](CO)N1C[C@H](C)[C@H](CN(C)S(=O)(=O)c2ccc(Cl)cc2)OCCCC[C@H](C)Oc2ccc(NC(=O)Cc3ccccc3)cc2C1=O | inactive
28 | CC(C)CN1C(=O)[C@@]2(c3ccc([N+](=O)[O-])cc3)CC(=O)N(CC3C4CC5CC(C4)CC3C5)[C@@H]2c2ccc(CO)cc21 (stereo partly drawn) | inactive
29 | COC(=O)COc1nsnc1N1CCOCC1 | inactive
30 | COc1ccc([Si](C)(C)[C@H]2[C@H](CCO)O[C@@]3(C(=O)N(Cc4ccccc4)c4ccc(N5C(=O)c6cccc7cccc5c67)cc43)[C@@H]2C)cc1 | active

From the antibiotic and cytotoxicity screens of Wong et al. (2023)
